aSyn yeast inh = qHTS of alpha-syn Inhibitors; Yeast expressing alpha-synuclein, growth rescue, BacTiter-Glo, 24 h; Potency, µM (titrated, usually from 46.1 µM), inactives show at the highest dose growth rescue (activation), hits mostly activators; 0.14% of 370,000 active; AID 652106, 2013; further: potency means the concentration at half of the fitted maximal effect; % of control where 0% means no effect; nearly all actives have a fitted effect of over 65% in size
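Screening used galactose-induced yeast with toxic alpha-synuclein levels, exposed to compound for 24 hr at 30 deg C. Cell growth, read with BacTiter-Glo luminescence, gave the measured signal.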
Abeta yeast res = qHTS for compounds that reverse cellular toxicity of Amyloid beta (A-beta) peptide in yeast: Primary Screen. yeast expressing A-beta42, growth rescue, OD600, 48 h; response scale: 0% DMSO, 100% iron-clioquinol control. Potency, µM (top dose mostly 46.1 µM), actives largely listed as activators. 0.063% of 410,000 active. AID 1347071, 2019; further: potency means the concentration at half of the fitted maximal effect; nearly all actives have a fitted effect of over 55% in size
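Yeast growth medium received pinned compounds, then yeast cells expressing toxic A-beta were added; plates incubated at 30 C for 48 hr. Growth read as absorbance at 600 nm, normalized to DMSO and equimolar FeCl3 plus clioquinol controls.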
pAkt inh = HTS Assay for Inhibitors of Akt Phophorylation: Primary Screen | 0.32% of 360,000 active | activity change, % for hits at 50 µM | Neuro2A IGF-stimulated pAkt S473 HTRF, 20 min; stronger effect = lower value; in the data active means activity change below about -80%; inconclusive means mostly about -51% to -80%; further: on the % scale 0 is the no-effect control and ±100 the full control effect
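Neuro2A cells (4,500/well, DMEM with 0.5% FBS) were treated with compound at a single 50 µM final concentration, stimulated with 6 nM IGF for 20 min at 37 °C, and lysed. Phospho-Akt Ser473 was read by HTRF as 665/615 ratio ×10^4.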
TDP-43 yeast inh = qHTS of TDP-43 Inhibitors | TDP-43 expressing yeast growth rescue, BacTiter-Glo, 24 h | Potency, µM (series often up to 46.1 µM), without a hit: at the top dose growth rescue (activation), usual class: activators | 1.8% of 410,000 active; further: potency means the concentration at half of the fitted maximal effect; % of control where 0% means no effect; nearly all actives have a fitted effect of over 50% in size
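Galactose-induced TDP-43 yeast, OD600=0.02, compound pinned; 24 hr, 30 deg C; BacTiter-Glo luminescence for growth. Inhibitors of TDP-43 toxicity read as activators.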
FUS yeast rescue = qHTS for Suppressors of FUS Proteinopathy: Primary screen using FUS-linked yeast assay | S. cerevisiae FUS-expressing, growth rescue, OD600, 24 h | Potency, µM (doses to about 76.6 µM), actives largely listed as activators | 0.24% of 390,000 active;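 further: potency means the concentration at half of the fitted maximal effect; plate controls were DMSO vehicle for no effect and reference control for full effect; nearly all actives have a fitted effect of over 55% in size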
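Cultures pregrown in 2.5% raffinose medium are shifted to minimal medium containing 2% galactose to express toxic FUS. Compounds are tested at several concentrations. After 24hr at 30C, growth is quantified at 600 nm absorbance.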
Numbers without * were called inactive; i = inactive; ? = inconclusive; nt = no result given; [ ] = another dose, or the depositor's remark. A selection: hits, their analogues and other compounds. The true share with any hit is near 2.3%. Unless noted, the call rests on the fitted dose curve; in most records, active means well fitted curve in the direction sought with a large enough effect; inconclusive means small, poorly fitted or top-dose-only effect, or another doubt; inactive means no such curve, though single readings can be large; an effect the other way counts as inactive or inconclusive.

SMILES | aSyn yeast inh | Abeta yeast res | pAkt inh | TDP-43 yeast inh | FUS yeast rescue
Cc1ccccc1NCc1cccn1-c1nnc(N2CCOCC2)s1 | 12.6µM* | i | nt | -1.9% | i
COc1cccc(/C=N/NC(=O)C(=O)Nc2ccccc2OC(F)(F)C(F)F)c1O | 22.4µM* | i | i | -1.7% | i
N#Cc1ccccc1NC(=O)C1SC(=Nc2ccccc2)C(C(=O)Nc2ccc(Cl)cc2)=C1N (configuration not stated) | 4.7% | i | i | -1.6%[9.22 µM] | i
O=C1c2ccccc2C(=O)N1C1C=CC=CC=C1 | ? | i | i | 25.1µM* | i
CCN1CCC(N(Cc2ccc(F)cc2)C(=O)Nc2ccc(C)c(F)c2)CC1 | nt | i | nt | -1.7% | i
CC(=O)c1ccc(NC(=O)c2nc(-c3ccccc3)n(-c3ccccc3)n2)cc1 | nt | i | nt | 17.8µM* | i
C/C(=N\O)C(=O)C(CN1CCCCC1)CN1CCCCC1 | 14.1µM* | i | nt | -28.7% | i
Cc1cc(=O)n2nc(N3CCC(C(=O)Nc4c(C)cccc4C)CC3)sc2n1 | nt | i | nt | 11.2% | i
Cc1ccccc1-c1cc2nc(NCc3ccncc3)n(C)c(=O)c2s1 | 7.0% | i | i | 0.0% | i
CC(C)C(=O)c1cc2c(cc1NC(=O)c1ccccc1F)OCCO2 | nt | i | nt | 24.9% | i
Cc1noc(-c2ccccc2OCC(=O)Nc2ccccc2[N+](=O)[O-])n1 | nt | i | nt | 20µM* | i
O=C1C(=Cc2cccc(Cl)c2)CCc2ccccc21 | -21.6% | i | i | 20µM* | i
Cc1ccc(C)n1C(CC(=O)O)c1ccc(C#N)cc1 (configuration not stated) | -4.8% | i | i | -21.4% | 31.6µM*
CCN1C(=O)CC(N2CCC(Nc3ccc(OC)cc3)CC2)C1=O (configuration not stated) | 0.8% | i | -106.0%* | 21.9% | i
O=C(NNc1nc2c(F)cccc2s1)c1ccc(F)cc1 | -0.2% | i | i | 10µM* | i
Cc1ccc(C(=O)Nc2ccccc2NC(=O)c2ccc(C)o2)o1 | -8.4% | i | i | 5.8% | i
CC(=O)N1CCN(CCS(=O)(=O)c2cc(Cl)ccc2Cl)CC1 | -6.3% | i | i | ? | i
CC(C)c1ccc(Nc2nc(N3CCOCC3)nc(N3CCOCC3)n2)cc1 | 15.5% | i | i | ? | i
O=C(c1ccc(F)cc1)C1CCN(C(=O)c2c(F)cccc2F)CC1 | 9.8% | ? | i | ? | i
Cc1ccc2c(c1)N(C(=O)N1CCC(C(=O)NCCc3ccc(Cl)cc3)CC1)CC(C)O2 (configuration not stated) | nt | ? | nt | 1.5% | i
FC(F)(F)c1cccc(NC(=S)NCC2COc3ccccc3O2)c1 (configuration not stated) | -28.8% | i | i | 35.5µM* | i
Cc1ccnc(NC(=O)c2cccc(S(=O)(=O)N3CCCc4ccccc43)c2)c1 | 9.4% | i | i | 22.4µM* | i
O=S(=O)(Nc1cccc2cccnc12)c1cccs1 | 22.4µM* | nt | nt | nt | nt
Nc1ccc2c(c1)C(=O)N(c1cccc3ccccc13)C2=O | 11.2% | i | i | 14.1µM* | i
Cc1cccc(COc2ccccc2C(=O)N(C)CC(=O)Nc2cccc(F)c2)c1 | 0.3%[1.84 µM] | i | i | 25.1µM* | i
SMILES | aSyn yeast inh | Abeta yeast res | pAkt inh | TDP-43 yeast inh | FUS yeast rescue
CN(C)c1ccc(C(CNC(=O)c2ccc(C(C)(C)C)cc2)N2CCOCC2)cc1 (configuration not stated) | nt | i | nt | 15.7% | i
CCOC(=O)c1cnc(NCc2ccccc2)nc1C | nt | i | nt | 7.08µM* | i
Cc1sc2c(c1C)c(=O)n(-c1cccc(C(F)(F)F)c1)c(=O)n2Cc1ccc(F)cc1 | nt | i | nt | -10.5% | i
COc1ccc(N2CCN(C(=S)NC(=O)c3cccs3)CC2)c([N+](=O)[O-])c1 | 8.8% | ? | i | 22.4µM* | i
Cc1c(C(C)(C)O)[nH]c2ccc(C(F)(F)F)cc12 | 5.4% | 17.8µM* | i | 35.5µM* | i
COC(=O)c1cccc(Nc2c(-c3ccc(OC)cc3)nc3nc[nH]n23)c1 | nt | i | nt | -0.6% | i
Cc1cc(=O)n(Cc2ccccc2)c2ccccc12 | 2.9% | i | i | 25.3% | i
CCOC(=O)c1ccc(NCCOC)c([N+](=O)[O-])c1 | -1.5% | i | i | ? | i
